Measured values reported in PubChem BioAssay (NCI).
About 83,000 compounds went through this panel and 20% of them were active in at least one assay; those are over-represented in the sample as a whole.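 Results are percent growth after 48 hours of single-concentration exposure. 100 means growth as in untreated cells, lower positive values show inhibition; negative values down to -100 show cell death.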 A number with no mark means an inactive call. Calls of active or inactive are those of the source. How the source made its calls: active means growth percent below 10; inactive means the rest.

The compounds below were run on RXF 393 renal (assay: NCI-60 one-dose screen, 48 h (100 = growth as untreated, 0 = no growth, -100 = all killed)). Conditions: 10 µM unless noted.

| Structure (SMILES) | growth |
| --- | --- |
| Cc1cc2nc(-c3ccccc3)c(-c3ccccc3)nc2cc1C | 111% |
| CC(=O)OCCCCCNc1ccccc1 | 123% |
| CCOC(=O)Oc1c(OC)cc(C(=O)O[C@@H]2C[C@@H]3CN4CCc5c([nH]c6cc(OC)ccc56)[C@H]4C[C@@H]3[C@H](C(=O)OC)[C@H]2OC)cc1OC | 89.8% |
| CCC(=O)c1ccc(O)c(OC)c1 | 111% |
| COc1ccc(C2=C(c3ccccc3)c3ccc(OC(C)=O)cc3OC2(C)C)cc1 | 95.8% |
| O=C1OC(=O)C2C1CC=CC2c1ccccc1 (stereo not given) | 102% |
| Clc1nc(Nc2ccccc2)nc(Nc2ccccc2)n1 | 117% |

What follows are compounds tested on SF-268 CNS in the same assay as above. Conditions: 10 µM unless noted.

| Structure (SMILES) | growth |
| --- | --- |
| CC(C)Cc1ccc(C(C)C(=O)NCc2ccc(Cn3c(=O)sn(-c4ccc(Cl)cc4)c3=O)cc2)cc1 (stereo not given) | 79.9% |
| COc1ccc(Cn2nc3c(c2-c2cc(OC)c(OC)c(OC)c2)-c2oncc2CC3)cc1 | 96.7% |
| Cc1ccc(C(c2c(O)c3cc(Br)ccc3[nH]c2=O)c2c(O)c3cc(Br)ccc3[nH]c2=O)cc1 | 87.1% |
| CN1CCN(Cc2ccc(NC(=O)c3cncc(C#Cc4cnccc4C(F)(F)F)c3)cc2C(F)(F)F)CC1 | 92.1% |
| COc1ccc(/C=C/c2n[nH]c3ccc(N4CCOC4=O)cc23)cc1 | 13% |
| COc1cc2nnn3c4ncccc4c(N=O)c3c2cc1OC | 30.3% |
| Cc1cc2nc(-c3ccccc3)c(-c3ccccc3)nc2cc1C | 116% |
| Cc1ccc2[nH]c(=O)cc(-n3nncc3COc3ccc(C=O)cc3)c2c1 | 102% |
| CCCOc1nc(SCCC)nc2c1cnn2-c1ccccc1 | 87.7% |
| NC(=O)c1cccc(-c2ccccc2N2CCCCC2)c1 | 94% |
| COc1cc2ncnc(Nc3ccc(C(=O)/C=C/c4ccc(C(F)(F)F)cc4F)cc3)c2cc1OC | 96.2% |
| CC(=O)OCCCCCNc1ccccc1 | 99.4% |
| O=C(Nc1sc2c(c1C(=O)O)CCCC2)c1cccc(C(F)(F)F)c1 | 94.9% |
| CCN1C(=O)N(CC)C2NC(SC)=NC21 (stereo not given) | 95.3% |
| C/C(=C(/c1ccccc1)c1ccc(OCC(O)CN2CCOCC2)cc1)c1ccccc1 (stereo not given) | 104% |
| COc1ccc(C(=O)c2cc3c(N)c(C(=O)Nc4ccc(Br)cc4)sc3nc2C)cc1 | 50.2% |
| CCOC(=O)Oc1c(OC)cc(C(=O)O[C@@H]2C[C@@H]3CN4CCc5c([nH]c6cc(OC)ccc56)[C@H]4C[C@@H]3[C@H](C(=O)OC)[C@H]2OC)cc1OC | 75.2% |
| COc1ccc(-c2nc(N/N=C/c3ccco3)nc(N3CCOCC3)c2C#N)cc1 | 80.1% |
| CCC(=O)c1ccc(O)c(OC)c1 | 104% |

| Structure (SMILES) | growth |
| --- | --- |
| COc1ccc(-c2nc(N=Nc3c(O)[nH]c4ccccc34)nc(N3CCOCC3)c2C#N)cc1 | 62.4% |
| CCCCCCCCCCCCCCCC(=O)OC[C@@]1(O)C[C@@]23CC[C@@H]4C(C)(C)[C@H](O)CC[C@@]4(C)[C@@H]2CC[C@H]1C3 | 101% |
| FC(F)(F)Oc1cccc(-c2cc(NCCCCCCNc3cc(-c4cccc(OC(F)(F)F)c4)nc4ccc(N5CCCC5)cc34)c3cc(N4CCCC4)ccc3n2)c1 | -65.5% (active) |
| COc1ccc(C2=C(c3ccccc3)c3ccc(OC(C)=O)cc3OC2(C)C)cc1 | 102% |
| Cc1c2c(cc[n+]1Cc1ccc(F)cc1)c1ccc(OCc3cccc(F)c3)cc1n2Cc1cccc(F)c1 | -94.2% (active) |
| CC1=CC2(C)/C=C(C)/C=C\CC(O)/C=C3/C=CC(=C4C(=O)OC2(CC1C)C4=O)OC3 (stereo not given) | -22.4% (active) |
| O=C1OC(=O)C2C1CC=CC2c1ccccc1 (stereo not given) | 91.1% |
| C=C(C)[C@H]1CC/C(C)=C/CC[C@]2(C)O[C@H]2CC/C(COC(=O)[C@@H](OC(C)=O)[C@H](NC(=O)c2ccccc2)c2ccccc2)=C\[C@@H]1O | 90.2% |
| O=C(O)c1cn(C2CC2)c2cc(N3CCN(C(=O)C[n+]4cccc5ccccc54)CC3)c(F)cc2c1=O | 68.2% |
| COc1ccc(Nn2c(SCC(=O)Nc3nc(-c4ccc(Cl)cc4)cs3)nc(C)c2C)cc1 | 66.1% |
| Cn1c2c(Cl)c(Cl)ccc2c2cc(N)[nH]c(=O)c21 | 80.9% |
| CC(=O)c1c[nH]c2ccc(-c3ccnc(Nc4ccc(NC(=O)c5cccc(F)c5)c(CN5CCOCC5)c4)n3)cc12 | -16.8% (active) |
| Clc1nc(Nc2ccccc2)nc(Nc2ccccc2)n1 | 103% |
| O=C1Nc2c(ccc(Cl)c2Cl)/C1=C/c1ccccn1 | 84.8% |
| Cc1ccc2nc3c(cc2c1)CSc1nnc(-c2ccc[nH]c2=S)n1N3 | 89.5% |
| CN1CCN(C(=O)[C@]2(C)CC[C@]3(C)CC[C@]4(C)C(=CC(=O)[C@@H]5[C@@]6(C)CCC(=O)NC(C)(C)[C@@H]6CC[C@]54C)[C@@H]3C2)CC1 | 94.3% |
| COc1ccc(-c2nn(Cc3ccccc3)c3c2-c2oncc2CC3)cc1OC | 104% |
| O=c1[nH]c2c(s1)CCCC2CN1CCCCC1 (stereo not given) | 98.7% |
| CC(C)(C)CC(C)(C)Nc1c(-c2ccc3c(c2)OCO3)nc2cnccn12 | 84.1% |
